Data published in the supplement of paper PMC11417369.
± gives the standard deviation of the averaged measurements. In all, about 25,000 sequences were measured (“ln(normalized median fluorescence intensity)”: median about 7.9, highest 2% from about 11 on). The full list was thinned out, with the highest values kept by preference.

The sequences below were run on PfAP2-I AP2 domain 3 (GST-tagged) (assay: gcPBM binding intensity (ln(normalized median fluorescence intensity)); higher = stronger DNA binding).
Outline: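 The highest Masliner-normalised natural-log median intensity across replicate spots of either probe orientation is reported as binding intensity. GST-tagged P. falciparum DNA-binding domains expressed in E. coli were applied for 1 h to an Agilent 4 × 180k array of primer-extended double-stranded 36-bp intergenic genomic probes plus negative controls, and bound protein was detected with Alexa488 anti-GST antibody and scanned at 488 nm.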

Sequence	gcPBM binding intensity (ln)
GCACATATGAATATAATACACACTTGTATTATTAAT [CACACA_site1841]	8.1 ± 0.52
AATAACTATATATGTGTGCACAAAAATTTGACATAA	10.7 ± 0.049
ATAACTTTTTAAAAGACACACATAAGAAAAACAAAA [CACACA_site723]	8.08 ± 0.64
TTCAATAGTAAGTATACACACATATATATATATAAA [CACACA_site2687]	7.82 ± 0.47
ATATATATATAGTGCACACATATAAAATATATATAA [CACACA_site2745]	11.29 ± 0.078
AAAAAAAAAAAAAATATACACACTAATATATTTTTT [CACACA_site815]	7.98 ± 0.54
TATATATATATATATGCATGTACATATATTTGTTAT [TGCATGCA_site379]	9.45 ± 0.14
ATTTTTTTTTTTTTTTTGGGGGGGTATACTTTTAAA [CACACA_negctrl_site1020]	11.6 ± 0.4
CAAACCCACCAACACACACACACAAAAATGATTAAA [CACACA_site2432]	8.03 ± 0.23
TTTATTTTTAACAGTGCACACATAACTTAATTATAT [CACACA_site8681]	10.69 ± 0.071
ATTTTCATGATAAAGGTGCAATTATTTTTATAAGAA	10.9 ± 0.53
AATTTTCATTTTAGAAGTACACACAAAAAATAAAAT [XGTACX_site4426]	8.13 ± 0.22
ATATTACACATATATGCACACATTGTAGTTATTTAT [CACACA_site8843]	9.34 ± 0.26
AGTAGGCATATTGGTTGTACAAAAAAATTATGCACC [XGTACX_site8925]	11.2 ± 0.61
CTTTTTTTTTTTTTTGCACACACATATATAAATATA [CACACA_site3950]	9.74 ± 0.042
ATCAACATTACATTTAGTACACATATATTTCTATGT [XGTACX_site4436]	8.16 ± 0.36
GAAAATATTATAGCACCACACACTTATTTTATATAT [CACACA_site2265]	10.5 ± 0.71
ATTTCTTTTTTATTGAGTACATATGACCATGTTCAA [XGTACX_site5365]	8.14 ± 0.38
CATTTATATAAAGAATGTACACACAGAAATGCACAC [XGTACX_site4718]	10.2 ± 0.2
TTCATTAAATAGAACAAAATAATAATATAACAACAA [GTGCAC_negctrl_site116]	7.74 ± 0.53
TTTATATTAATTGATGTGCACTGAAATATTTGTCCA [GTGCAC_site9655]	10.3 ± 0.28
TTATTAAATTTTTTTTGTACTTATATATATATATAT [XGTACX_site2443]	9.23 ± 0.18
AGACCTTTAATTTGTGTGCACATAATTAGTGTACAT [GTGCAC_site9434]	9.96 ± 0.16

Sequence	gcPBM binding intensity (ln)
TATAAATATACAAAGGTGCATAAAAAGTTATGTTTT [GTGCAC_site9832]	11.2 ± 0.26
ATGGTGCAACATTATGCACACCGTTAAATAACTAAT [CACACA_site9280]	11.5 ± 0.7
AATTAATGGTTAAAGGTGCACAATACATATATTACA [GTGCAC_site9943]	11.32 ± 0.035
ATGCACTCATTGTGCACACGCATATTACGAAAAGAA [CACACA_site2638]	10.6 ± 0.18
TATTCGTGCAATAATGGTACACTTATAAATTATTCA [XGTACX_site1430]	10.7 ± 0.71
AGTAATAGTTTGTGCACACTCAAGTATATCATATAT [CACACA_site4034]	10.9 ± 0.24
ATTTTTTTTTAATGCAATATATTTTGAAAATTTTAT [CACACA_negctrl_site753]	8.62 ± 0.27
TTTTTTTTTTTTTTTGCACACTTAAATTTGGTGGCT [CACACA_site5319]	9.54 ± 0.16
AATATAATATAATGCACACATAAACAAAAAAAAAAT [CACACA_site1304]	10.9 ± 0.96
AAATAAAGAATATAAATACACACTTAAATATATATT [CACACA_site4007]	7.58 ± 0.61
ATATTTTTTTTTTTCACACACATTTATATTGTATTA [CACACA_site5695]	8.01 ± 0.79
CATAATTTAAAAAAGGTGCAAAATGGATAATATATA [GTGCAC_site9657]	11.1 ± 0.57
TAAAATATGTCATGGGTGCTTCTTTTTATACCTATG [GTGCAC_site9888]	8.49 ± 0.38
CCTTTTTCTACTTTCTCACACATATTAAGAATTATA [CACACA_site5621]	8.29 ± 0.51
CATATAATTTTATGGGTGCATTTTTTTGTAAGACCA	10.1 ± 0.58
GTGCATAAATCATACACACACACATATATAAATATA [CACACA_site7188]	10.5 ± 0.65
TTAAAATCTTGAAAAGTGCATTATCATTTTGTAACG [GTGCAC_site9447]	11.4 ± 0.73
ACTATAAATATATAAATATATATATATATATATATA [GTGCAC_negctrl_site65]	9.34 ± 0.8
TCCGCATGTACATGGGTGCACATAACACCCATTTAA [GTGCAC_site9881]	10.4 ± 0.44
ATGTTTGAGCCTAAGGTGCATATAAAAATATATGTG [GTGCAC_site9690]	11 ± 0.66
ATGTAGAAGTAATGCACACATATGTATTTATATATA [CACACA_site5391]	10.9 ± 0.68
ATTTTTTTTTTTTTATGTACATATAGGTGCAAATCA [XGTACX_site6748]	11.3 ± 1
TTATTCATATTATCATGTACTTATATATATTGTCAT [XGTACX_site2231]	7.72 ± 0.55

Sequence	gcPBM binding intensity (ln)
AATGAGAAGGACTGCACACTAAAATGGAAGGAGAAA [CACACA_site1575]	8.28 ± 0.79
TTTTTTTTTTTGTGTGCATGTGCTAGGAAAGGTAGG [TGCATGCA_site330]	8.85 ± 0.11
GCTAAAAGTATATGCACACACATATAGATGCACATA [CACACA_site6868]	10 ± 0.14
TATAAATACATACGTACACACAAATATTAAAATATA [CACACA_site5129]	7.905 ± 0.007
TATATATATTCTTTAAAACACACGTAAAGAAGAATT [CACACA_site2718]	7.94 ± 0.62
TATAATAAATCAAATGCACACACACTAATAAAAAAA [CACACA_site7937]	9.15 ± 0.11
TATTTCTGATTATTTTGTACACATTATATATAATGC [XGTACX_site6990]	8.04 ± 0.29
GATTAATACACATTCTTCCGACATAATAAGAAAAAG [GTGCAC_negctrl_site7]	8.04 ± 0.38
ATGTTATTAATAATTGCACACATTTTTTTTTTTTTT [CACACA_site3920]	9.12 ± 0.23
ATGTTCTTTAAAACCACACACCCCCCAACCCCCCTC [CACACA_site2373]	10.6 ± 0.36
TTTTTTTTTTTTGGTGCATGCACATTTTGTTTTTTT [TGCATGCA_site570]	9.85 ± 0.014
TATTTATTTTTTTTTGTGCACTTAATATAATCTTAC	11.07 ± 0.042
TATTATGACTTAAGTTGTACTGTTGAAAGAAGAAAA [XGTACX_site2985]	7.88 ± 0.53
CTATAATATTAGTGCACACACAAAAATGTACTAAAC [CACACA_site6442]	11.6 ± 0.62
TTATGTTCTTAATGCACACTTATAAGTATCTTATAA [CACACA_site1394]	10.99 ± 0.028
CTCTATAAATGCTGCACACACATTTAATTATTTAAG [CACACA_site2582]	9.045 ± 0.064
GTTAAAATTTGTCAATGTACAGAAATAATAAAAAAA [XGTACX_site1879]	7.97 ± 0.62
TATTATAATATTTATACACACATAATTTTGATAAAT [CACACA_site583]	7.68 ± 0.4
TATATATGTATGTATGTACACACAAAAAATGGAATA [CACACA_site9235]	8.05 ± 0.45
AAATTAGACTATAATACACACATAAAAAAAAAATCA [CACACA_site7672]	7.79 ± 0.4
GAAATTACTTTATAAACACACATTTATTTTATTTTA [CACACA_site7007]	7.95 ± 0.26
TTCTTGTTCCTGAAAGTGCATATAACAAAAATAACA [GTGCAC_site9635]	9.99 ± 0.3
TAAATTTAGAAACACACACACATATATATATATATA [CACACA_site847]	9.36 ± 0.38

Sequence	gcPBM binding intensity (ln)
TCTATAAAGTTCCATACATGCGCCATCATTTATATT [TGCATGCA_site195]	7.97 ± 0.79
TGTAATATATGTATTGCACACCTATAACCATTATTT [CACACA_site8422]	9.89 ± 0.3
ATATATATTTCTTAAAGTACATAATAATAAAAATAT [XGTACX_site8981]	7.79 ± 0.44
ATCATATTTTTATGTGTGCACTTTTTTTTTTTTTTT [GTGCAC_site9555]	10.25 ± 0.014
CCAGGAAAAATTTATTGTACATATATTTTTATGCTC [XGTACX_site7154]	7.68 ± 0.53
AATACTTTTTATTTAGTGCATAAGAAAATATAAATC [GTGCAC_site9875]	10.9 ± 0.44
TGTTATTAAAATATAGTGCATAATTAACCATTATAA [GTGCAC_site9594]	10.8 ± 0.65
TATATATGTGTATAGAGTACACGTTTTTTTTAATAT [XGTACX_site3128]	7.71 ± 0.38
ACAAAAATAAGCAAATGTACATATGTATAATATATT [XGTACX_site2492]	7.77 ± 0.58
ATATATATTATGTGTGTGCACTTTTGTTATTATTAT	9.83 ± 0.014
TATATATATTTATGCACACAAAATATATTATATAAT [CACACA_site5955]	9.86 ± 0.38
AAAATTTCTTTTTTTTGTACATATATAATAATATAT [XGTACX_site7107]	7.82 ± 0.39
AAAAAAAAAATATATTGTACAATATTGTAGCTATAT [XGTACX_site7180]	7.67 ± 0.49
AGATTATATAAAAAAGTGCATATTTTCATTTTTTTT [GTGCAC_site9448]	9.07 ± 0.13
AGGAAAATTTTATTTGCACACATTATTACGTCTAAA [CACACA_site2337]	9.9 ± 0.4
TGTTATATAATTTAGCGTACAGGTTATAGGACGGAT [XGTACX_site8823]	8.5 ± 0.35
TTTTCAATTAATAATACACACATGTATTTATTATTA [CACACA_site5774]	7.83 ± 0.34
ACACATAATATAAAGGTGCTATATTGTATTCATTTT [GTGCAC_site9457]	10.1 ± 0.2
CACAAAAATAAACACACACACATATATATATATATA [CACACA_site4704]	9.39 ± 0.42
AAAAAATTAACGAGTGCACACATATTTAGATAAAAT [CACACA_site8958]	9.86 ± 0.18
